High-throughput results: PubChem, National Center for Advancing Translational Sciences (NCATS)
Rows were chosen to be rich in hits. Some 13% of all compounds tested hit in one or more screens of this group.
A350 autofl = qHTS Assay for Spectroscopic Profiling in A350 Spectral Region. AID 590, 2007. max dye-equivalent concentration, M. 59,000 compounds, 11% hits. Compound autofluorescence, 340/450 nm, Alexa 350 dye-equivalents; stronger effect = higher value; in the data active means max dye-equivalent concentration above about 10 nM; inconclusive means mostly about 1.1 nM to 9.6 nM
AID923 = qHTS Assay for Allosteric/Competitive Inhibitors of Caspase-1: Spectroscopic Profiling in AFC Spectral Region; compound fluorescence, AFC spectral region (405/520 nm); 75,000 compounds, 1.1% hits; Potency, µM (highest dose often 57.5 µM), most hits filed as activators
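Titrations up to 57 uM read every 20 sec for 3 min (405/520 nm) with 50 nM caspase 1 and 5 uM Ac-WEHD-AFC, pH 7.5 HEPES buffer. Fluorescence-vs-time intercept gave baseline, scaled against on-plate AFC standard.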
HADH2 inh = qHTS Assay for Inhibitors of HADH2 (Hydroxyacyl-Coenzyme A Dehydrogenase, Type II); Potency, µM (doses to about 57.1 µM), hits mostly inhibitors; recombinant HADH2, NADH fluorescence, beta-hydroxybutyryl-CoA; 73,000 compounds, 3.4% hits; AID 886, 2007; 3-hydroxyacyl-CoA dehydrogenase type-2 (Homo sapiens), Q99714; further: nearly all actives have a fitted effect of over 60% in size
Target sequence (Q99714 whole entry, looked up, one chain of several): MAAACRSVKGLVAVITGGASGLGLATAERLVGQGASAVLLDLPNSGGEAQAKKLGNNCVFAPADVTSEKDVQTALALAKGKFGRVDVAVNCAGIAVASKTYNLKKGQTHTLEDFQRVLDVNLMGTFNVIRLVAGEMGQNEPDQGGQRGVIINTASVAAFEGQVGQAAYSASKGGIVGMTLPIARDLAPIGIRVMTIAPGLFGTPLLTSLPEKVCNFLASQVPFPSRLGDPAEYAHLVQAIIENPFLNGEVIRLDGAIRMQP
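20 nM HADH2 + cpd, 15 min RT; add 1 mM NAD+/90 uM beta-hydroxybutyryl-CoA; kinetic fluorescence 360/450 nm, 4 min. Tris-HCl pH 9.0, 0.01% Tween-20.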
HSD17B inh = qHTS Assay for Inhibitors of HSD17B4, hydroxysteroid (17-beta) dehydrogenase 4; recombinant HSD17B10, NADH fluorescence kinetic; Potency, µM (doses to about 57.1 µM), hits mostly inhibitors; 75,000 compounds, 7.6% hits;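 further: the protocol describes HADH2 (HSD17B10) and not the HSD17B4 of the title; nearly all actives have a fitted effect of over 70% in size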
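20 nM HADH2, pH 9.0 Tris/Tween; cpd preinc 15 min RT; start w/ 1 mM NAD+ + 90 uM b-hydroxybutyryl-CoA; kinetic fluor ex360/em450 q30s x 4 min; delta last-first.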
4-MU autofl = qHTS Assay for Spectroscopic Profiling in 4-MU Spectral Region; compound autofluorescence, 340/450 nm, 4-MU equivalents; stronger effect = higher value; max dye-equivalent concentration, M; 59,000 compounds, 11% hits; AID 589, 2007; in the data active means max dye-equivalent concentration above about 10 nM; inconclusive means mostly about 1.1 nM to 9.6 nM
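Compounds in 100 mM Tris, pH 8.0, sat 15 min at room temperature before fluorescence was read at 340 nm excitation/450 nm emission; a per-plate six-point 4-MU standard curve converted signals to dye-equivalent concentration at each compound concentration.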
A number is an active result; [ ] = another dose, or the depositor's remark. Unless noted, the call rests on the fitted dose curve; in most records, active means well fitted curve in the direction sought with a large enough effect; inconclusive means small, poorly fitted or top-dose-only effect, or another doubt; inactive means no such curve, though single readings can be large; an effect the other way counts as inactive or inconclusive.

`Cc1cnc(CNc2ncnc3ccc(-c4c(C)noc4C)cc23)cn1` gave A350 autofl inconclusive, AID923 inactive, HADH2 inh inactive, HSD17B inh inactive and 4-MU autofl inactive.
`CN(Cc1ccco1)c1ncncc1-c1ccccc1C(F)(F)F` gave A350 autofl inactive, AID923 inactive, HADH2 inh inactive, HSD17B inh inactive and 4-MU autofl inactive.
`Cc1nc2sc(C(=O)O)c(N)c2c2c1COC(C)(C)C2` gave A350 autofl inconclusive, AID923 inactive, HADH2 inh inactive, HSD17B inh inactive and 4-MU autofl inconclusive.
Screening COc1ccc(NC(=O)/C=C\c2ccc(Cl)cc2)cc1 returned A350 autofl inactive, AID923 inactive, HADH2 inh inactive, HSD17B inh inactive and 4-MU autofl inactive.
Screening COc1ccc(-c2nc(CSCC(=O)N3CCC(C(N)=O)CC3)c(C)o2)cc1OC returned AID923 inactive, HADH2 inh inconclusive and HSD17B inh 25µM.
`Fc1ccc(Nc2ccnc(-c3ccc4c(c3)OCO4)n2)cc1` gave A350 autofl inactive, AID923 inactive, HADH2 inh inactive, HSD17B inh inconclusive and 4-MU autofl inactive.
Screening COc1ccc(-c2cc(N3CCCC3)n3ncnc3n2)cc1 returned A350 autofl inconclusive, AID923 inactive, HADH2 inh inactive, HSD17B inh 25µM and 4-MU autofl inconclusive.
`COc1ccc(-c2cc(-c3ccccc3)n3ncnc3n2)cc1` gave A350 autofl 3.4e-07M and 4-MU autofl 3e-07M.
`Cc1nc(N2CCOCC2)c2nc(-c3ccccc3)n(CC(C)(C)CN(C)C)c2n1` gave AID923 inactive, HADH2 inh inactive and HSD17B inh 32µM.
`Cc1cnc(CNc2ccnc(-c3cccc(C#N)c3)n2)cn1` gave A350 autofl inactive, AID923 inactive, HADH2 inh inactive, HSD17B inh inactive and 4-MU autofl inactive.
`Cc1ccc(-c2cc(C)nc3ncnn23)cc1` gave AID923 inactive, HADH2 inh inconclusive and HSD17B inh 32µM.
For CC(C)(CO)NC(=O)CCCOc1ccc(Cl)cc1Cl the results were AID923 inactive, HADH2 inh inactive and HSD17B inh inactive.
`c1nc(NCCN2CCOCC2)c2sc3nc(N4CCOCC4)c4c(c3c2n1)CCC4` gave A350 autofl inactive, AID923 inactive, HADH2 inh inactive, HSD17B inh inactive and 4-MU autofl inactive.
COc1ccccc1CNc1nc(-c2cccc(NS(C)(=O)=O)c2)nc2ccccc12 was read as A350 autofl inactive, AID923 inactive, HADH2 inh inactive, HSD17B inh inactive and 4-MU autofl inactive.
For CCN1CCCC1Cn1c(-c2ccccc2)nc2c(N3CCOCC3)nc(C)nc21 (configuration not stated) the results were AID923 inactive, HADH2 inh inactive and HSD17B inh 25µM.
Screening O=C(Nc1ccccc1)c1ccc(S(=O)(=O)N2CCCCC2)cc1 returned AID923 inactive, HADH2 inh inactive and HSD17B inh inactive.
`CC1(C)Cc2c(C#N)c(SCCC#N)nc(N3CCOCC3)c2CS1` gave A350 autofl inconclusive and 4-MU autofl inactive.
For Cc1ccc(Nc2cc(C)nc3ncnn23)c(Cl)c1 the results were AID923 inactive, HADH2 inh inactive and HSD17B inh inactive.
Screening CC1CCN(CCc2nc3cc(NS(=O)(=O)c4ccccc4)ccc3n2C)CC1 returned A350 autofl inactive, AID923 inactive, HADH2 inh inactive, HSD17B inh inactive and 4-MU autofl inactive.
CSc1nnc2c3cc(F)ccc3n(Cc3ccccc3)c2n1 was read as A350 autofl 2.7e-08M, AID923 inactive, HADH2 inh inconclusive, HSD17B inh inactive and 4-MU autofl 2e-08M.
`COc1ccccc1-c1ccc2ncnc(NC3CCNCC3)c2c1` gave A350 autofl inactive, AID923 inactive, HADH2 inh inactive, HSD17B inh inconclusive and 4-MU autofl inactive.
For CCC(C)(C)NC(=O)CN(C(=O)c1snc(C(N)=O)c1N)c1ccc2c(c1)OCCO2 the results were A350 autofl inconclusive, AID923 inactive, HADH2 inh inactive, HSD17B inh inactive and 4-MU autofl inconclusive.
COCCn1nnnc1CN1C2CCCC1CC(NC(C)=O)C2 (configuration not stated) was read as A350 autofl 1.5e-08M, AID923 inactive, HADH2 inh inactive, HSD17B inh inactive and 4-MU autofl 1e-08M.
COc1ccc(/C(O)=C(\C#N)c2nc3ccccc3n2C)cc1OC was read as A350 autofl inconclusive, AID923 inactive, HADH2 inh inactive, HSD17B inh inactive and 4-MU autofl 1.4e-08M.
Screening O=S(=O)(Nc1ccc2c(c1)nc1n2CCN(Cc2ccccc2)C1)c1ccc(Cl)cc1 returned A350 autofl 1.4e-08M, AID923 inactive, HADH2 inh inactive, HSD17B inh inconclusive and 4-MU autofl 1.4e-08M.
Screening COCCNC(=O)C(c1ccc(C)o1)N(C(=O)c1snc(C(N)=O)c1N)c1ccc(C)c(C)c1 (configuration not stated) returned A350 autofl 3.5e-08M, AID923 inactive, HADH2 inh inactive, HSD17B inh inconclusive and 4-MU autofl 4.2e-08M.
`COc1ccccc1N1CC(O)=C(c2nc3ccccc3c(=O)[nH]2)C1=N` gave A350 autofl 1.1e-08M, AID923 inactive, HADH2 inh inactive, HSD17B inh 32µM and 4-MU autofl inconclusive.
Cc1ccc(C(C(=O)NC2CCCC2)N(Cc2cccnc2)C(=O)c2snc(C(N)=O)c2N)o1 (configuration not stated) was read as A350 autofl 3.6e-07M, AID923 inactive, HADH2 inh inactive, HSD17B inh 25µM and 4-MU autofl 2.3e-07M.
For CN(C)c1ccc(C(=C2C=CC(=[N+](C)C)C=C2)c2c(O)c(S(=O)(=O)O)cc3cc(S(=O)(=O)O)ccc23)cc1 the results were A350 autofl inconclusive, AID923 inactive[11.5 µM], HADH2 inh inactive[11.4 µM], HSD17B inh inactive[11.4 µM] and 4-MU autofl inactive.
`COCCN1CC(O)=C(c2nc3ccccc3c(=O)[nH]2)C1=N` gave A350 autofl inconclusive, AID923 inactive, HADH2 inh inactive, HSD17B inh 25µM and 4-MU autofl 1e-08M.
Screening CN(CC(O)COCc1cccs1)C1CCCCC1 (configuration not stated) returned A350 autofl 2.8e-08M, AID923 inactive, HADH2 inh inactive, HSD17B inh inactive and 4-MU autofl 2.8e-08M.
